# Only some compounds are listed: those with a hit (about 19% of all), similar ones and a draw of the others.
# TDP1 block = blocks human tyrosyl-DNA phosphodiesterase 1 | recombinant TDP1, AlphaScreen DNA substrate cleavage | Potency, µM (top dose mostly 130 µM), inactives show at the highest dose activity change, negative = inhibition, actives largely listed as inhibitors | 0.28% of 350,000 active | AID 485290; further: potency means the concentration at half of the fitted maximal effect; nearly all actives have a fitted effect of over 40% in size
# Target sequence (Q9NUW8 whole entry, looked up): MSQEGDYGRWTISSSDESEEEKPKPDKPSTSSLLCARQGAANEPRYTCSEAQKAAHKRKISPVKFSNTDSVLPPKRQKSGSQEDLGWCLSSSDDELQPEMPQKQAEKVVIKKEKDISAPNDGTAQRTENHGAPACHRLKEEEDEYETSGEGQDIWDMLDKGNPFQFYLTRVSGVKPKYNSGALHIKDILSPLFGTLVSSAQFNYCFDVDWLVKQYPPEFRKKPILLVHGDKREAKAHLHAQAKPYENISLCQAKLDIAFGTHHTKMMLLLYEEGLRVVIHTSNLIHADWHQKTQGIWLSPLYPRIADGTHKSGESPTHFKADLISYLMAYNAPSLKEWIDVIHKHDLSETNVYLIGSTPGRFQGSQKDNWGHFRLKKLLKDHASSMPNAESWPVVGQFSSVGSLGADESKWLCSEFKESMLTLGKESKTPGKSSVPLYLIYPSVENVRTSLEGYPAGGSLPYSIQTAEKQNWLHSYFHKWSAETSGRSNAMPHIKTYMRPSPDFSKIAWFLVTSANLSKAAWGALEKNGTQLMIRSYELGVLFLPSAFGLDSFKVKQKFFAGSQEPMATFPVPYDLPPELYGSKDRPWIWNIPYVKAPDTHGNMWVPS
#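 Compounds were preincubated with Tdp1 (1 nM final) for 15 min at room temperature before substrate (15 nM final) started a 5 min reaction; beads (10 ug/ml final) were then added for 10 min before AlphaScreen detection.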
# TDP1 cell noCPT = qHTS for Inhibitors of human tyrosyl-DNA phosphodiesterase 1 (TDP1): qHTS in cells in absence of CPT | DT40 Tdp1-/- hTDP1 cells, no CPT, ATP luminescence, 48 h | Potency, µM (highest dose often 46.2 µM), for inactives: at the top dose activity change, negative = growth inhibition, usual class: inhibitors | 15% of 420,000 active; further: potency means the concentration at half of the fitted maximal effect; nearly all actives have a fitted effect of over 55% in size
#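 Luminescent ATP content (CellTiter-Glo) served as the growth readout. Knockout chicken DT40 cells expressing human TDP1 were exposed to compounds without camptothecin for a minimum 48 hr at 37 °C.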
# Giardia kill = kills Giardia lamblia; Giardia lamblia trophozoite viability; activity change, % at 7.66 µM, hits read low; 0.15% of 340,000 active; in the data active means activity change below about -80%; inconclusive means between about -30% and that limit;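 further: parasites exposed to compound for two days anaerobically before the ATP read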
#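 Compounds were tested on trophozoites seeded at 100 cells/well and held 48 hrs at 37 deg C anaerobically. An ATP-based luminescent kit measured the remaining live cells.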
# TDP1 cell CPT = growth inhibition of DT40 Tdp1-/-;hTDP1 cells with camptothecin (screen for TDP1 inhibitors). Potency, µM (titrated, usually from 46.2 µM), for inactives: at the highest dose activity change, negative = growth inhibition, hits mostly inhibitors. chicken DT40 Tdp1-/-;hTDP1 cells + 20 nM CPT, ATP luminescence, 48 h. 12% of 420,000 active; further: potency means the concentration at half of the fitted maximal effect; nearly all actives have a fitted effect of over 55% in size
#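 Chicken DT40 Tdp1-/- cells stably complemented with human TDP1 were seeded at 400 cells/well in medium containing 20 nM camptothecin, exposed to pin-transferred compounds, and grown at 37 °C for at least 48 hr. Viability was read as ATP luminescence.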
# IL-1B inflam inh = inflammasome signaling inhibition, IL-1 beta readout; activity change, % at 57.5 µM; THP-1 LPS/ATP IL-1B secretion, AlphaLISA, 16 h; active compounds read low; 4.7% of 360,000 active; in the data active means activity change below about -50%; inconclusive means mostly about -30% to -49%
#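 Secreted IL-1B measured by AlphaLISA bead assay after 16 h compound exposure of THP-1 cells; compounds (final up to 57.5 uM) added 1 h before LPS (250 ng/mL) and ATP (1.25 mM) stimulation; lower signal means less secretion.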
# ELG1 DNA repair = inhibitors of ELG1-dependent DNA repair in HEK293T cells. Potency, µM (titrated, usually from 46.1 µM), for the others: top-dose activity change, negative = inhibition, actives largely listed as inhibitors. HEK293T ELG1-luciferase reporter, luminescence, 16 h; DNA damage induced by 5-fluorouridine. 2.3% of 330,000 active; further: potency means the concentration at half of the fitted maximal effect; nearly all actives have a fitted effect of over 55% in size
#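 Quantitative HTS, concentration-response format. 2,000 cells/well co-treated with 5-fluorouridine and compound, 16 hr in 5% CO2 at 37 °C; ONE-Glo luminescence read after 30 min.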
# * marks the source's active call; other numbers are inactive results; i = inactive; ? = inconclusive; / = not tested or not shown; ! = a repeat was not active; [ ] = remark or other dose. Unless noted, the call rests on the fitted dose curve; in most records, active means well fitted curve in the direction sought with a large enough effect; inconclusive means small, poorly fitted or top-dose-only effect, or another doubt; inactive means no such curve, though single readings can be large; an effect the other way counts as inactive or inconclusive. On the % scale 0 is the no-effect control and ±100 the full control effect.
SMILES,TDP1 block,TDP1 cell noCPT,Giardia kill,TDP1 cell CPT,IL-1B inflam inh,ELG1 DNA repair
CCCCNC(=O)CN1C(=O)NC(CCc2ccccc2)C1=O (configuration not stated),3%,0%,25,-16%,12,-3%
CCC(C(=O)NCCc1ccc(Cl)cc1)n1nc(C)c2c(C)n(-c3ccccc3)nc2c1=O (configuration not stated),0%,?,/,?,/,/
COc1cccc(Cn2c(CNC(=O)Cc3cccc(C)c3)nc3cccnc32)c1,8%,?,/,?,/,/
CN(CCc1ccccc1)C(=O)c1ccc(NC(=O)Cc2cccc(NC(=O)C3CCN(C(=O)C4CCC4)CC3)c2)cc1,/,21µM*,-13,16µM*,-17,/
Cc1ccc(S(=O)(=O)N(C)C[C@H]2Oc3cc(C#Cc4ccccc4)ccc3S(=O)(=O)N([C@H](C)CO)C[C@@H]2C)cc1,/,9.2µM*,/,10µM*,33,/
Cc1ccc(C)c(NC(=O)c2ccccc2O)c1,6%,9.2µM*,-29,8.2µM*,6,?
COc1ccc(CNCCC(c2ccc(OC(C)C)cc2)c2ccccc2OC)cc1 (configuration not stated),/,12µM*,11,13µM*,-97*,-11%
Cc1cc(Br)cc(C)c1NC(=O)c1sc2ncn(Cc3cccc(F)c3)c(=O)c2c1C,2%,18µM*,/,16µM*,/,/
CCN1C(Nc2ccccc2)=NC[C@@H]1Cc1ccccc1,/,-23%,35,?,-2,?
COc1cccc(NC(=O)COc2ccc(Br)c(C)c2)c1,/,-9%,16,-4%,-3,?
O=C(NC1CCCC1)c1ccc(CSc2nc3ccncc3n2Cc2ccc(F)cc2)cc1,5%,16µM*,-24,?,3,?
O=C(C1CCN(S(=O)(=O)c2ccccc2F)CC1)N1CCN(Cc2ccc3c(c2)OCO3)CC1,5%,?,22,21µM*,-12,?
CCC1CCCCN1CCCNC(=O)c1ccc2c(c1)N(Cc1ccccc1)C(=O)c1ccccc1S2(=O)=O (configuration not stated),3%,?,/,?,/,/
COc1cccc(NC(=O)CSc2nc(=O)n(Cc3ccccn3)c3c2CCC3)c1,0%,-28%,/,7%,/,/
Cc1cc(C)c(C(O)c2ncc(-c3ccccc3C)[nH]2)c(C)c1 (configuration not stated),/,-29%,/,-30%,-26,/
O=C1c2ccccc2C(=O)C12OC2c1cccc2ccccc12 (configuration not stated),-5%,?,-20,?,11,4%
COCCN(Cc1cc2ccc(C)c(C)c2nc1Cl)C(=O)N1CCOCC1,-1%,?,-9,?,?,4%
Cc1csc(=Nc2cccnc2)n1CC1CCCCC1,4%,-13%,6,18%,-7,?
CCc1cccc(NC(=O)Cn2c(=O)n(CC3CCC(C(=O)NCCc4ccccc4)CC3)c(=O)c3ccccc32)c1 (configuration not stated),-8%,13µM*,/,21µM*,/,/
COc1ccccc1-c1cnc(C(O)c2cc(C)ccc2C)[nH]1 (configuration not stated),/,?,/,26µM*,21,/
CCOc1ccccc1N1Cc2cc(C)c(C)cc2C1,4%,?,18,26µM*,4,18%
O=C(Nc1ccccc1F)Nc1cccc2ccc(O)cc12,/,16µM*,6,16µM*,-9,13µM*
C#CCOCCOCCOCCNc1nc(N2CCN(C(=O)CCCCCCCCCCNC(=O)[C@H]([C@@H](C)CC)n3cc(CCCCCN)nn3)CC2)nc(N2CCN(C(=O)CCCCCCCCCCNC(=O)[C@H](CCCCN)n3cc(CCCC(=O)O)nn3)CC2)n1,8%,-26%,8,-21%,-88*,11%
COc1ccc(CNC(=O)[C@H](C)N2C(=O)N3CCc4c([nH]c5ccccc45)[C@@]3(C)C2=O)cc1OC,/,4.1µM*,16,2.6µM*,25,?
CC(C)C[C@@H](COCc1cccc(C(F)(F)F)c1)N1CCN(C(=O)c2ccc(C(F)(F)F)cc2)CCC1=O,/,?,/,?,-73*,/
SMILES,TDP1 block,TDP1 cell noCPT,Giardia kill,TDP1 cell CPT,IL-1B inflam inh,ELG1 DNA repair
O=[N+]([O-])c1ncccc1OCc1ccc(-c2ccccc2)cc1,/,16µM*,-9,?,-56*,20%
CCOc1ccc(Cn2c(CNS(=O)(=O)c3ccc(Cl)s3)nc3cccnc32)cc1,5%,?,/,18µM*,/,/
CN(C)/C=C/C(=O)c1ccn(S(=O)(=O)c2ccccc2)c1,/,17%,?,-27%,0,-3%
Cc1ccc(S(=O)(=O)N2CCN(C(=O)CCn3cncn3)CC2)cc1,6%,2%,-3,22%,-3,3%
COc1ccccc1-c1ccc2c(c1)C(C)(Cc1ccccc1C#N)C(=O)N2 (configuration not stated),/,?,/,21µM*,-28,/
O=S(=O)(c1ccccc1C(F)(F)F)N1CCN(S(=O)(=O)c2ccccc2C(F)(F)F)CC1,4%,-18%,-2,?,0,-2%
COc1ccc(/C=C/C(=O)O)cc1S(=O)(=O)NC1CCS(=O)(=O)C1 (configuration not stated),50µM*,-3%,-12,4%,25,10%
O=C(c1cccnc1)C1CCCN(Cc2ccc3c(c2)CN(C(=O)c2cn4ccccc4n2)CCO3)C1 (configuration not stated),/,?,/,-3%[9.04 µM],/,/
CCOC(=O)C1CCCN(C(=O)CCn2nnnc2CN2CCOCC2)C1 (configuration not stated),2%[56.1 µM],-3%,-20,3%,0,7%
CC1CCC2(CC1)NC(=O)N(CC(=O)Nc1cccc(S(=O)(=O)N3CCOCC3)c1)C2=O (configuration not stated),3%,2%,1,-12%,22,-6%
CCOC(=O)c1ccc(Oc2c(C)oc3cc(OS(C)(=O)=O)ccc3c2=O)cc1,-3%,16µM*,17,16µM*,i,?
COc1ccc(Nc2cc(C(=O)NCCCOC(C)C)c3ccccc3n2)c(OC)c1,/,16µM*,-6,16µM*,-6,?
CCOc1ccc(CO/N=C/c2c(C)[nH]c(=O)[nH]c2=O)cc1,1%,1%,4,-3%,-26,8%
